Screens: PubChem BioAssay, National Center for Advancing Translational Sciences (NCATS)
In the library only some 12% were active in any assay of this set; here they are far more common.
Pf growth 96h = inhibits malaria parasite growth, 96 h; 320,000 tested, 6.9% active; P. falciparum luciferase reporter growth, 96 h; Potency, µM (titrated, usually from 28.7 µM), without a hit: at the top dose activity change, negative = inhibition, most hits filed as inhibitors; note: % is set by controls: 0 for no effect and ±100 for the full control effect
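Infected RBCs, 2% Hct / 0.05% parasitemia final; luciferase-reporter P. falciparum; cpd 96 h, 37 C, 5% CO2; luciferase detection reagent; luminescence.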
AMA1 RON2 block = disrupts binding of P. falciparum AMA1 to RON2; AlphaScreen AMA1-biotinylated RON2 peptide binding; Potency, µM (doses to about 58.2 µM), for the others: top-dose activity change, negative = inhibition, usual class: inhibitors; 360,000 tested, 0.2% active;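 note: 0% = vehicle wells and -100% = peptide control; nearly all actives have a fitted effect of over 45% in size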
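AMA1 (3D7) with his tag at 25 nM final met compounds first, then biotinylated RON2 peptide at 25 nM; detection used donor plus acceptor beads, 10 µg/mL apiece, read by AlphaScreen after 30 min at room temperature.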
Pf growth 48h = inhibits P. falciparum growth in the first generation, 48 h. P. falciparum luciferase growth in erythrocytes, 48 h. Potency, µM (titrated, usually from 28.7 µM), for inactives: at the highest dose activity change, negative = inhibition, hits mostly inhibitors. 310,000 tested, 5.9% active. AID 504832; note: % is set by controls: 0 for no effect and ±100 for the full control effect
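Parasite viability was followed by luminescence of a genomically integrated firefly luciferase. Cultures held 0.1% parasitemia at 2% hematocrit (final), incubated under 5% CO2 at 37 C.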
HCV inhibitor = inhibitors of hepatitis C virus infection. Huh7.5.1 HCVcc-Cre infection, luciferase reporter, 44 h. Potency, µM (series often up to 41.8 µM), for inactives: at the top dose activity change, negative = inhibition, actives largely listed as inhibitors. 340,000 tested, 3.4% active. AID 651820; note: % is set by controls: 0 for no effect and ±100 for the full control effect
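Cells (1,000/well) were plated 4 h before compound, then infected with HCVcc-Cre virus (~0.5 moi). After 44 h further culture, infection was read as luciferase luminescence following a 15 min substrate incubation at room temperature.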
SARS PLpro yeast = blocks SARS-CoV papain-like protease in a yeast assay; S. cerevisiae expressing SARS-CoV PLpro, growth rescue; 330,000 tested, 0.19% active; AID 485353; Potency, µM (top dose mostly 32.9 µM), for inactives: top-dose activity, positive = growth rescue, hits mostly activators; calls by dose curve; note: 0% is about no effect; nearly all actives have a fitted effect of over 55% in size
NS1 function inh = inhibitors of influenza NS1 protein function. Potency, µM (titrated, usually from 46.1 µM), inactives show at the highest dose activity, positive = more growth. 270,000 tested, 0.4% active; calls by dose curve; note: actives are rising curves; nearly all actives have a fitted effect of over 50% in size
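S. cerevisiae expressing influenza A NS1, grown in glucose, washed, then diluted 1:100 into pH 6.0 -URA galactose medium with 23 nl compound. Growth recovery read as OD600; NS1-free strain serves as control.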
* marks the source's active call; other numbers are inactive results; ? = inconclusive; nt = no result shown; [ ] = another dose, or the depositor's remark. Unless noted, calls come from the whole dose curve; as a rule, active = well fitted curve in the direction sought with a large enough effect; inconclusive = small, poorly fitted or top-dose-only effect, or another doubt; inactive = no such curve, though single readings can be large; an effect the other way counts as inactive or inconclusive. Potency is the fitted concentration of half-maximal effect.

SMILES | Pf growth 96h | AMA1 RON2 block | Pf growth 48h | HCV inhibitor | SARS PLpro yeast | NS1 function inh
CCCN1CCN(C(=O)CCCn2c(C)c3cnn(-c4ccccc4)c(=O)c3c2C)CC1 | ? | -7% | nt | 9% | -8% | 2%
O=C(CN1CCc2ccccc2C1)Nc1cc(S(=O)(=O)N2CCOCC2)ccc1N1CCOCC1 | 13µM* | 7% | ? | -3% | 0% | -4%
COc1ccc(N2C(=O)CSC23C(=O)N2c4c(cccc43)C(C)=CC2(C)C)cc1 (centres undefined) | 7.4µM* | -13% | nt | ? | -25% | -9%
O=C(CSc1nnc(SCc2cccc3ccccc23)s1)N=Nc1c(O)[nH]c2ccccc12 | -26% | nt | 12% | -10% | 6% | 3%
CN(C(=O)c1ccc(NC(=O)Cc2ccc(NC(=O)C3CCCN(C(=O)CCc4ccccc4)C3)cc2)cc1)C1CC1 (centres undefined) | ? | -7% | 13µM* | 14µM* | 2% | nt
CCN(CC)S(=O)(=O)c1ccc(/C=C/C(=O)Nc2cccc(F)c2)cc1 | 2.9µM* | 13% | ? | 13µM* | 11% | 2%
COc1ccccc1N1CCN(C2CCCN(C(=O)CCn3cncn3)C2)CC1 (centres undefined) | ? | -28% | 8% | 18% | 6% | 3%
O=C(C[n+]1cccc(Br)c1)c1ccc(-c2ccccc2)cc1 | 24% | 0% | 1% | ? | -3% | -1%
Cc1ccc(C)c(N2CCN(C(=O)C3CCCN(c4ncnc5c4nc4n5CCCCC4)C3)CC2)c1 (centres undefined) | ? | -12% | 9.3µM* | -16% | -11% | -49%
CCOCc1cn(CC(=O)c2ccc(Cl)cc2)c(C)nc1=N | nt | 3% | 4.1µM* | -5% | 0% | 1%
CC1CCC(C(C)C)C(OC(=O)C[n+]2cc(-c3ccc(Cl)cc3)n3c2CCC3)C1 (centres undefined) | ? | 2% | ? | -15% | 2% | -31%
COc1cccc(-c2cc(C(=O)NCC3CCCO3)on2)c1 (centres undefined) | ? | -5% | 104% | -2% | 21% | -16%
O=C(CN(C(=O)CSc1nnc(COc2ccccc2)o1)c1ccc(F)cc1)NC1CCCCC1 | ? | -3% | 12µM* | ? | -1% | -22%
S=C(NC12CC3CC(CC(C3)C1)C2)N1CCCC1 | 29% | 11% | -2% | -2% | 14% | 0%
CCc1ccc(S(=O)(=O)/N=C2\C=C(NS(=O)(=O)c3ccccc3)C(=O)c3ccccc32)cc1 | -10% | -14% | 30% | -27% | -8% | -5%
Cc1cc2c(c(=O)n1Cc1ccccn1)C(c1ccc3c(c1)OCO3)C(C#N)=C(N)O2 (centres undefined) | 5% | 74% | -3% | -28% | 0% | 4%
Cc1ccc(N2C(=O)CS/C2=N\C(=S)Nc2ccccc2)cc1 | 4.1µM* | 22% | -19% | -20% | 1% | 17%
CC1=C(C#N)C(C(F)(F)F)(C(F)(F)F)N=C(c2ccco2)N1 | 8.3µM* | 3% | -6% | -14% | 2% | -3%
O=C(O)C(C(=O)O)P(=S)(S)c1ccccc1 (centres undefined) | nt | nt | nt | nt | nt | -1%
Cc1nc2cc(CO)ccc2n1C | 9.3µM* | -10% | 7% | 0% | -1% | -10%
Cc1ccc(NC(=O)CN(C)C(=O)c2nn(C)c(=O)c3ccccc23)cc1 | 33% | 7% | 1% | -18% | 1% | -5%
CCC1(c2ccc(F)cc2)NC(=O)N(CC(=O)N(C)C2CCS(=O)(=O)C2)C1=O (centres undefined) | 5% | 1% | 2% | 1%[8.37 µM] | 0% | nt
O=c1[nH]c2cc3c(cc2cc1CN(CC1CCCO1)S(=O)(=O)c1ccccc1)OCCO3 (centres undefined) | ? | 0% | ? | 14% | 9% | -2%
CCOc1ccc(-c2nnn(CC(=O)Nc3cccc(OC)c3)n2)cc1OCC | 12µM* | -3% | -23% | ? | -1% | 4%
CC(=O)c1c(C)[nH]c(C(=O)OCC(=O)Nc2cc(S(=O)(=O)N3CCCC3)ccc2Cl)c1C | 24% | -22% | -22% | 1.4µM* | -17% | 3%
SMILES | Pf growth 96h | AMA1 RON2 block | Pf growth 48h | HCV inhibitor | SARS PLpro yeast | NS1 function inh
CCOc1ccc2[nH]c(=O)c(CN(CC3COCCO3)C(=O)c3ccco3)cc2c1 (centres undefined) | nt | -11% | 2% | 33% | 8% | 0%
Cc1ccc(S(=O)(=O)N(Cc2ccccc2)c2ccccc2C(=O)NCc2cccnc2)cc1 | 20% | 18% | 5.2µM* | -1% | -1% | -13%
Cc1ccc(C)c(C(=O)Nc2cc(C)nn2-c2nc(C)cc(C)n2)c1 | ? | -10% | 13µM* | ? | -1% | nt
COc1cc(OC)c(NC(=O)c2ccccc2F)cc1Cl | 9% | -1% | 18% | 1% | 0% | nt
CCCCn1c(N)c(N(CC(C)C)C(=O)c2cc(-c3ccc(F)cc3)nc3ccccc23)c(=O)[nH]c1=O | ? | 13% | 12µM* | 9% | 2% | nt
CCOc1ccc(OCCC(=O)N(CC(C)C)c2c(N)n(Cc3ccccc3)c(=O)[nH]c2=O)cc1 | nt | -1% | nt | -8% | nt | nt
C[C@H](NC(=O)c1nc[nH]c1C(=O)NCc1ccc(CNC(=O)OC(C)(C)C)cc1)c1ccccc1 | ? | 120% | 10µM* | 7.1µM* | -1% | nt
Cc1ccc(S(=O)(=O)N2CCN(C(=O)c3ccc(OCc4c(C)noc4C)cc3)CC2)cc1 | 0% | -17% | nt | ? | 11% | -12%
CCOc1ccc(NC(=O)CSc2nnc(Cn3cnc4ccccc43)n2C)cc1 | 2.3µM* | 3% | -21% | -10% | 5% | -1%
CCC(C(=O)O)n1nnc(-c2ccc(-c3ccc(OC)cc3)cc2)n1 (centres undefined) | nt | 4% | 47% | 7% | 1% | 4%
COc1ccc(C(=O)NC(=S)N2CC(C)OC(C)C2)cc1OC (centres undefined) | 5.2µM* | 21% | -20% | 16% | 1% | 9%
Cc1noc(C)c1COc1ccccc1C(=O)N1CCN(S(=O)(=O)c2ccccc2Br)CC1 | nt | 19% | nt | ? | nt | nt
O=C(c1cccc(F)c1)N(Cc1nc2ccccc2c(=O)[nH]1)C1CCCC1 | ? | 76% | 6.6µM* | 1% | 0% | -1%
O=C(/C=C/c1ccccc1Cl)NCCc1ccc(F)cc1 | ? | -8% | 4.7µM* | -9% | -12% | -17%
Cc1cccc2cc(CN(CC3CCCO3)C(=O)NC3CCCCC3)c(=O)[nH]c12 (centres undefined) | nt | -4% | ? | -21% | -4% | -1%
O=C(/C=C/c1ccccc1)N(Cc1cccc(Cl)c1)C1CCS(=O)(=O)C1 (centres undefined) | 4.1µM* | -11% | 6.6µM* | 19% | 1% | -2%
Cc1cccc2sc(NC(=O)Cn3c(C)csc3=O)nc12 | 34% | 18% | -16% | 22% | 0% | nt
COCCn1c(N)c(C#N)c2nc3ccccc3nc21 | nt | -3% | -4% | -11% | 4% | 0%
COc1ccc(CNC(=O)CS(=O)Cc2nc(-c3ccc(C)cc3)oc2C)cc1 (centres undefined) | 7.4µM* | 0% | nt | -12% | 4% | 4%
COc1ccc(C(=O)N2N=C(c3cccs3)CC2c2ccccc2O)cc1 (centres undefined) | ? | -2% | ? | ? | -10% | -26%
